CYP2C19 inhib: blocks human cytochrome P450 2C19; P33261; CYP2C19 Supersomes, luciferin-H EGE luminescence, 30 min; inhibition, % at 5 µM; hit rate 21% among 96,000;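 active means CYP2C19 inhibition above a set limit at 5 µM in the primary screen, cut at about 50% in these data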;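 further: plate controls were negative control wells for no effect and 2.5 mM tranylcypromine positive control for full effect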
CYP2C9 act: CYP2C9 (human) activation. P11712. recombinant CYP2C9, luciferin-H conversion, luminescence; hits give high values; factor 1 = untreated enzyme, 0 = blocked. activation factor at 5 µM. hit rate 1.4% among 96,000. AID 1024;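 active means activation factor of 2 or more for CYP2C9 at a 5 µM dose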;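 further: 0 = sulfaphenazole-blocked wells and 1 = vehicle-only wells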
Target sequence (P11712 whole entry, looked up): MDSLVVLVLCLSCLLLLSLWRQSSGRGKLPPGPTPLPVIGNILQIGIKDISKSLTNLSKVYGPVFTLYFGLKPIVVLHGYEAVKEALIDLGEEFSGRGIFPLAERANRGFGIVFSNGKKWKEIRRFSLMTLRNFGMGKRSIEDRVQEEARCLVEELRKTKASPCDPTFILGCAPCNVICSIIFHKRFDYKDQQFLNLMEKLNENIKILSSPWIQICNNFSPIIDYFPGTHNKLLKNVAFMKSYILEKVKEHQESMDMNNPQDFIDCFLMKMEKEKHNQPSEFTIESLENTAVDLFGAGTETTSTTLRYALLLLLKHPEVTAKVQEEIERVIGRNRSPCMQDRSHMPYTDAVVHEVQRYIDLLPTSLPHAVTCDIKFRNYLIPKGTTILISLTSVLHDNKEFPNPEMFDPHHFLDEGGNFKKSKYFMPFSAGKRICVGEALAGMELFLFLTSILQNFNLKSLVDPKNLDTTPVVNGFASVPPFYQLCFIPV
CYP2C9 inh: blocks human cytochrome P450 2C9. CYP2C9 Supersomes, luciferin-H conversion, luminescence. hit rate 20% among 96,000. P11712. inhibition, % at 5 µM;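 active means blocking of liver enzyme CYP2C9 beyond about 50% at 5 µM, limit read from the data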
Pyk2 oligo antag: blocks oligomerization of human Pyk2 in cells | Q293 cells, Pyk2 FERM NanoBiT luminescence; hits give low values | Q14289 | hit rate 0.83% among 99,000 | AID 1347419 | z-score (the deposit names both 25 µM and 10 µM);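 active means Z-score of -3 or lower, scaled per plate to the spread of control and sample wells; inactive means z-score above -3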;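 further: negative z-score means lost luminescence so less FERM oligomerization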
CYP2C19 activ: cytochrome P450 2C19 (human) activation | recombinant CYP2C19, luciferin-H EGE luminescence; hits give high values; 0 = fully inhibited enzyme, 1 = untreated enzyme | activation factor at 5 µM | 96,000 tested, under 10 active | AID 1025;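 active means activation factor of at least 2 at 5 µM in the primary screen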;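 further: 0 = wells with 2.5 mM tranylcypromine and 1 = vehicle-only wells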
* marks the source's active call; other numbers are inactive results; . = no result given. The list is not random: actives were taken first. Their share in the collection is about 28%.

SMILES | CYP2C19 inhib | CYP2C9 act | CYP2C9 inh | Pyk2 oligo antag | CYP2C19 activ
O=C1CCCC(=O)C1=Cc1c[nH]c2ccccc12 | 7.5 | 0.8 | 15.4 | 0.35 | 0.9
C=CCn1c(SCC(=O)c2ccc(OC)cc2)nnc1C(C)NC(=O)c1cccs1 (stereo not drawn) | -2.4 | 1 | 4.6 | 0.1 | 1
CC(=O)N1N=C(c2ccc(Cl)cc2)OC1c1ccc(C(C)C)cc1 (stereo not drawn) | 54.7* | 0.8 | 22.5 | -0.22 | 0.5
CC(CCc1ccccc1)NC(=O)c1cncc(Br)c1 (stereo not drawn) | 31.1 | 0.8 | 15.1 | 0.6 | 0.7
O=C(CSc1nnc(-c2ccncc2)n1-c1ccccc1)N1CCN(c2ccc(Cl)cc2)CC1 | 15.4 | 0.7 | 26.7 | -0.25 | 0.8
O=C(c1ccco1)N1CCN(Cc2nc3ccc([N+](=O)[O-])cc3c(=O)n2-c2ccccc2F)CC1 | 28.2 | 0.7 | 29.1 | -0.57 | 0.7
COC(=O)c1ccc(CSc2nc(-c3ccccc3)cs2)o1 | 24.8 | 0.4 | 56.3* | -0.16 | 0.8
O=C1CCCC2=C1C(c1ccncc1)c1c(nc(SCc3ccccc3)[nH]c1=O)N2 (stereo not drawn) | 87.2* | 0.1 | 90.4* | -0.19 | 0.1
Cc1nnc(SCc2cccc(CSc3nnc(C)s3)c2)s1 | 33.1 | 0.8 | 16.7 | 0.83 | 0.7
O=C(NCc1cccnc1)c1ccc(CS(=O)(=O)Cc2ccc(Cl)cc2)o1 | 100.3* | 0.3 | 65.3* | 1.62 | 0
COc1cccc(-n2c(SCC(=O)N3c4ccccc4CC3C)nnc2-c2ccco2)c1 (stereo not drawn) | 79.6* | 0.1 | 91.9* | -0.06 | 0.2
COc1ccc(OC/C(O)=C(\C#N)c2nc3ccccc3[nH]2)cc1 | -14.4 | 1.1 | -12.0 | 0.01 | 1.1
COc1ccc(C(c2nnnn2C(C)(C)C)N2CCN(c3nc4ccccc4s3)CC2)cc1OC (stereo not drawn) | 56.0* | 0 | 98.4* | 0.22 | 0.4
CCOC(=O)c1sc(-c2ccccc2)cc1N | 90.3* | 0.2 | 80.1* | -0.57 | 0.1
CCCC(=O)c1c[nH]c(C(=O)NCCc2ccccn2)c1 | -3.0 | 1 | 0.8 | -0.41 | 1
Cc1ccc(Cl)cc1NC(=O)Cn1cc2c(n1)CCCC2 | 21.6 | 0.8 | 19.7 | . | 0.8
CN1C(=O)CC(C(=O)O)SC1=Nc1ccc(F)cc1 (stereo not drawn) | . | . | . | 1.78 | .
Cc1cccc(NC(=S)NCc2cccs2)c1C | 52.3* | 0.9 | 11.9 | 1.4 | 0.5
Cc1ccc(S(=O)(=O)N2CCN(C(=O)C3=COCCO3)CC2)cc1C | 97.1* | 1 | 2.7 | 0.08 | 0
COC(=O)c1ccc(CSc2nc(C)nc3sc(C)c(C)c23)o1 | 31.8 | 1 | 3.9 | 0.86 | 0.7
CCCc1cc(=O)n2[nH]c(C)cc2n1 | -6.1 | 1.1 | -6.8 | 1.35 | 1.1
O=C(OCCCN=C1NS(=O)(=O)c2ccccc21)c1ccccc1F | 27.6 | 0.7 | 28.2 | -0.18 | 0.7
CN(C)S(=O)(=O)N1CCN(c2cccc(Cl)c2)CC1 | 38.5 | 0.8 | 19.1 | -0.61 | 0.6
COc1ccc(C)cc1N(C(=O)CNC(=O)c1ccco1)C(C(=O)NC1CCCC1)c1cccnc1 (stereo not drawn) | 13.3 | 0.7 | 27.4 | -0.56 | 0.9
COc1ccc(/C=N/NC(=O)c2ccccc2Cl)cc1CSc1nc2ccccc2s1 | 51.2* | 0.2 | 81.5* | -1.52 | 0.5
SMILES | CYP2C19 inhib | CYP2C9 act | CYP2C9 inh | Pyk2 oligo antag | CYP2C19 activ
O=C(CSc1nnc(-c2cccnc2)o1)c1cc2ccccc2oc1=O | 0.0 | 0.3 | 69.6* | 0.11 | 1
CCC(c1nnnn1C(C)C)N1CCN(C2CCCC2)CC1 (stereo not drawn) | -10.1 | 1 | -0.1 | -0.22 | 1.1
O=C(c1cccnc1)N1CCN(Cc2ccccc2Br)CC1 | 79.6* | 1.1 | -5.4 | -0.15 | 0.2
O=C(O)c1ccccc1NC(=O)C1CCCO1 (stereo not drawn) | 8.7 | 1 | -0.1 | 0.89 | 0.9
Cc1ccc(CNC(=O)CCOc2ccc(C(C)(C)C)cc2)cc1 | 25.8 | 0.8 | 24.5 | 0.52 | 0.7
CC1CC(C)CN(C(=O)COc2ccc(-c3nnco3)cc2)C1 (stereo not drawn) | 50.5* | 0.8 | 24.4 | 0.55 | 0.5
CC(C)Cn1c(-c2ccc(C#N)cc2)nc2c1c(=O)[nH]c(=O)n2CC(C)C | 8.2 | 1 | -1.9 | -2.2 | 0.9
COc1ccc(-c2nn(-c3ccccc3)cc2/C=N/n2cnnc2)cc1OC | 80.3* | 0.5 | 45.9 | 0.16 | 0.2
Cc1cc(C)nc(SCC(=O)N2CCC(C(N)=O)CC2)n1 | 0.0 | 1 | -3.4 | 0.93 | 1
O=C(NCc1cccs1)Nc1ccc2c(c1)OCO2 | 52.0* | 0.8 | 17.2 | 0.24 | 0.5
COCCn1c(SCC(=O)Nc2cc(C)on2)nnc1-c1c[nH]c2ccccc12 | 54.6* | 0.3 | 74.9* | . | 0.5
COc1cc(C2C(C(=O)OC(C)C)=C(C)Nc3ncnn32)cc(OC)c1OC (stereo not drawn) | 20.0 | 0.2 | 77.7* | . | 0.8
CCC(SCC(=O)OC)C(=O)Nc1nnc(C(C)C)s1 (stereo not drawn) | 5.6 | 0.9 | 6.6 | . | 0.9
Cc1csc2ncc(C(=O)NC(C)c3ccccc3)c(=O)n12 (stereo not drawn) | 48.3 | 1.4 | -36.2 | . | 0.5
CCOC(=O)CCn1cc(F)c(=O)n(Cc2ccccc2)c1=O | 51.7* | 0.9 | 11.3 | 0.16 | 0.5
c1cc2c(cc1Nc1nc(-c3ccc4c(c3)OCO4)cs1)OCCO2 | 73.1* | 0.1 | 87.2* | -0.45 | 0.3
Cc1noc(C)c1S(=O)(=O)N1CCCC(C(=O)N2CCc3ccccc3C2)C1 (stereo not drawn) | 73.6* | 0.5 | 46.7 | . | 0.3
O=C(CN(Cc1ccco1)C(=O)CNS(=O)(=O)c1ccccc1)NCc1ccccc1 | 60.8* | 0.7 | 27.2 | -0.86 | 0.4
CCOc1cc(NC(=S)Nc2cccc(OC)c2)c(OCC)cc1NC(=O)C(C)C | 3.6 | 0.9 | 14.5 | -1.29 | 1
CN(C)CCCCNCCCNC(=O)/C=N\O | -7.9 | 1.1 | -12.1 | 0.15 | 1.1
CCSc1nn2c(=O)c3ccccc3nc2s1 | 27.8 | 0.5 | 49.1 | -0.93 | 0.7
COC(=O)c1cccc(Nc2nc3ccccc3nc2C)c1 | 13.5 | 0.6 | 44.4 | -0.38 | 0.9
O=C(NC1CC2CCCC(C1)N2S(=O)(=O)c1ccccc1)c1ccccc1 (stereo not drawn) | 62.6* | 0.7 | 32.1 | -0.81 | 0.4
CN(C)S(=O)(=O)c1cccc(NC(=S)Nc2cc(Cl)cc(Cl)c2)c1 | 45.1 | 0.6 | 37.6 | 0.29 | 0.5
CCCCN(C)CCn1c(=S)[nH]c2ccc(N3CCOCC3)cc2c1=O | -13.9 | 1 | 0.2 | 0.95 | 1.1
CN(CC(=O)Nc1ccc2c(c1)OCCO2)S(=O)(=O)c1ccc(Br)s1 | 67.7* | 0.4 | 64.5* | 0.93 | 0.3
O=C(NCC(=O)N(Cc1ccccc1)C(C(=O)NC1CCCC1)c1ccco1)c1ccco1 (stereo not drawn) | 47.2 | 1 | -3.2 | -0.19 | 0.5
Oc1ccc(N2CCN(C(c3ccncc3)c3nnnn3C3CCCC3)CC2)cc1 (stereo not drawn) | 51.7* | 0.5 | 47.6 | -0.36 | 0.5

High-throughput results: PubChem BioAssay, Sanford-Burnham Center for Chemical Genomics
